Data on 1 sequence can be found in publication PMC7862700, “An all-to-all approach to the identification of sequence-specific readers for epigenetic DNA modifications on cytosine”.

What all share (assay): DAPPL (digital affinity profiling via proximity ligation, sequencing); 10 mM Tris-HCl pH 7.5, 50 mM NaCl, 1 mM DTT, 4% glycerol, room temperature, 30 min; GST-TFs on glutathione beads, 16-mer random dsDNA library, 0.1% formaldehyde crosslink after washing; high values mean tight binding
In one experiment the target is T1, FEV (Homo sapiens, UniProt Q99581 1-238).
T1 sequence: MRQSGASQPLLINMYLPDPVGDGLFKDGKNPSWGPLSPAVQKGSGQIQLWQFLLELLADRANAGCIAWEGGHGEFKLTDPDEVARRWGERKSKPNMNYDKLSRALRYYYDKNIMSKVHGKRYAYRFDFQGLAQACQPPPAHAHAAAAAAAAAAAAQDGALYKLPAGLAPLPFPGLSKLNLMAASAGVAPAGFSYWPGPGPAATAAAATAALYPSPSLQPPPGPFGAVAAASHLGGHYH
As to conditions: protein: recombinant; tags: N-terminal GST; dsDNA, one strand shown. The procedure, abridged: (§1)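 A tag-only sample was pooled with DNA-barcoded human transcription factors that had been expressed in yeast as GST fusions and captured on glutathione beads. The pools were incubated for 30 min at room temperature with 200 nmole of a random double-stranded 16-mer DNA library in Tris/NaCl/DTT/glycerol buffer, then washed, crosslinked with 0.1% formaldehyde, proximity-ligated (BsaI/T4 ligase, 1 h, 37 °C), PCR-amplified and sequenced on an Illumina NextSeq500. Binding signal is each hexamer's read frequency for a factor divided by its frequency for the tag-only sample.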

In a further experiment the target is ETV5 (Homo sapiens, UniProt P41161 1-510). As to conditions: protein: recombinant; tags: N-terminal GST; dsDNA, one strand shown. The gist of the method:
as §1

A further experiment has as its target HSF1 (Homo sapiens, UniProt Q00613 1-529). As to conditions: protein: recombinant; tags: N-terminal GST; chain copies: 3; dsDNA, one strand shown. The procedure, abridged: as §1
A further experiment deals with T2, SPIC (Homo sapiens, UniProt Q8N5J4 1-248).
T2 sequence: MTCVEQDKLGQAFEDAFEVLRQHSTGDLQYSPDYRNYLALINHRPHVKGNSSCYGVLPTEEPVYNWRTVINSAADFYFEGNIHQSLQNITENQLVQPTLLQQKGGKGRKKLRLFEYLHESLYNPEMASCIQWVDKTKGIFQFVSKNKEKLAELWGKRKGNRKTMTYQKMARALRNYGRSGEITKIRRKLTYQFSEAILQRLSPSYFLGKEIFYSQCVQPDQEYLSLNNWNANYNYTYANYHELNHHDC
As to conditions: protein: recombinant; tags: N-terminal GST; dsDNA, one strand shown. The gist of the method: as §1

A further experiment concerns the target ELF4 (Homo sapiens, UniProt Q99607 1-663). As to conditions: protein: recombinant; tags: N-terminal GST; dsDNA, one strand shown. The gist of the method:
as §1

The target of the next experiment is T3, ELK4 (Homo sapiens, UniProt P28324-2 1-405).
T3 sequence: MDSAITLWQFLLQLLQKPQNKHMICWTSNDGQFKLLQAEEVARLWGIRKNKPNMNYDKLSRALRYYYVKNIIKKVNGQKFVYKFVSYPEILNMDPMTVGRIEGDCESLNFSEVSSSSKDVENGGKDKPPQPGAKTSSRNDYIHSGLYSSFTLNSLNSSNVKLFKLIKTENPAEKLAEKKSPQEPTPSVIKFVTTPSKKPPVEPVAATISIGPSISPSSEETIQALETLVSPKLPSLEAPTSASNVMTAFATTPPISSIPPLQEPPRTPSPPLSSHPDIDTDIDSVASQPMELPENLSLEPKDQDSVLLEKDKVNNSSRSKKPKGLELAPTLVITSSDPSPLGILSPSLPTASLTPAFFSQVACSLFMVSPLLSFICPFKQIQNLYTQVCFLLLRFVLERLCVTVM
As to conditions: protein: recombinant; tags: N-terminal GST; dsDNA, one strand shown. The gist of the method: as §1

In another experiment the target is T4, ETV2 (Homo sapiens, UniProt O00321 1-342).
T4 sequence: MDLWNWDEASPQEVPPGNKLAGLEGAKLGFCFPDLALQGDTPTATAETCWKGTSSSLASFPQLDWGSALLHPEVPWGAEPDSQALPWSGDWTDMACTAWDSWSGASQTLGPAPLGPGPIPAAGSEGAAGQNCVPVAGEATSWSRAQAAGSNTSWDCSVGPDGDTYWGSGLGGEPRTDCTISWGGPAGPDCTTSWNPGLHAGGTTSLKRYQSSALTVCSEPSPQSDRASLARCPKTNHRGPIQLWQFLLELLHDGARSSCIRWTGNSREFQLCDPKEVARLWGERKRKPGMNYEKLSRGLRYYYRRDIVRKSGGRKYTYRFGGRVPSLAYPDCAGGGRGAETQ
Conditions: protein: recombinant; tags: N-terminal GST; dsDNA, one strand shown. The procedure, abridged: as §1

Another experiment deals with T5, ELF3 (Homo sapiens, UniProt P78545 1-371).
T5 sequence: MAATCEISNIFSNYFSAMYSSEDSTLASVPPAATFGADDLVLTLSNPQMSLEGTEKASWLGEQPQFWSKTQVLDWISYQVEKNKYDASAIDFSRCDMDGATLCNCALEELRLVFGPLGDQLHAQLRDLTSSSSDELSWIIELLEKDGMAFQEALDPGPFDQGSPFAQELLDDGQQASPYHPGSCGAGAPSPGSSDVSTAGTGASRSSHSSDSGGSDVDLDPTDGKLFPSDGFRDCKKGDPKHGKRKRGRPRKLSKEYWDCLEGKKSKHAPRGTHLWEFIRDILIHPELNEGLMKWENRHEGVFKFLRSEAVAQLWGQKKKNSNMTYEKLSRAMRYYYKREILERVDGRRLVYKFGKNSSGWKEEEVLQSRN
As to conditions: protein: recombinant; tags: N-terminal GST; dsDNA, one strand shown. The procedure, abridged:
as §1

For a further experiment, the target named is CRX (Homo sapiens, UniProt O43186 1-299). Conditions: protein: recombinant; tags: N-terminal GST; dsDNA, one strand shown. The procedure, abridged:
as §1

Another experiment has as its target ETV1 (Homo sapiens, UniProt P50549 1-477). Conditions: protein: recombinant; tags: N-terminal GST; dsDNA, one strand shown. The procedure, abridged: as §1
The target of the next experiment is T6, ERF (Homo sapiens, UniProt P50548 1-548).
T6 sequence: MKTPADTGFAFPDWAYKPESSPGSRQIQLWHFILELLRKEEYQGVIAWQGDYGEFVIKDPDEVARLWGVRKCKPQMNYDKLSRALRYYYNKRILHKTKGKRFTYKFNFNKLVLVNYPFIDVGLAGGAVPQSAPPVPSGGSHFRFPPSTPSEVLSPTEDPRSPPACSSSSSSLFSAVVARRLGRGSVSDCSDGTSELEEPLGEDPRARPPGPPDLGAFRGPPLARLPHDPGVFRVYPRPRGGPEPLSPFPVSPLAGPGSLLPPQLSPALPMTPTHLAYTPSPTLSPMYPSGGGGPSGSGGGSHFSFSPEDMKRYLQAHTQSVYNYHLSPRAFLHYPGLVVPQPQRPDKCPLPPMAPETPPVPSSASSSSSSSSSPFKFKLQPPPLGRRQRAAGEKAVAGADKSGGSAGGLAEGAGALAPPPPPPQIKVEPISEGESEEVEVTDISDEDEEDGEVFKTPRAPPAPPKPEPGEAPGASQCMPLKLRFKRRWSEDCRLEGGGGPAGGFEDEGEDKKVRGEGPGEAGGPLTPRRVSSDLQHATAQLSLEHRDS
As to conditions: protein: recombinant; tags: N-terminal GST; dsDNA, one strand shown. The procedure, abridged: as §1

In the next experiment the target is T7, ETV3L (Homo sapiens, UniProt Q6ZN32 1-361).
T7 sequence: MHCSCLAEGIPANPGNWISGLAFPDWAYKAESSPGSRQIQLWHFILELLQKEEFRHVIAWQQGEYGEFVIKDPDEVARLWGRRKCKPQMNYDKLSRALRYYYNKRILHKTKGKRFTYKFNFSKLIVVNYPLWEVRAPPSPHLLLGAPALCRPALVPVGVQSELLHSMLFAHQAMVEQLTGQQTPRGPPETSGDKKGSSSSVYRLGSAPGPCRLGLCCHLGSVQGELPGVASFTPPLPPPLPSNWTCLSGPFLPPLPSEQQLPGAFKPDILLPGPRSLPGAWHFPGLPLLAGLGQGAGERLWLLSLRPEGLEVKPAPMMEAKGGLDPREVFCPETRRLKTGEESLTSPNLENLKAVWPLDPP
As to conditions: protein: recombinant; tags: N-terminal GST; dsDNA, one strand shown. The procedure, abridged:
as §1

The target in another experiment is T8, ETS2 (Homo sapiens, UniProt P15036 1-469).
T8 sequence: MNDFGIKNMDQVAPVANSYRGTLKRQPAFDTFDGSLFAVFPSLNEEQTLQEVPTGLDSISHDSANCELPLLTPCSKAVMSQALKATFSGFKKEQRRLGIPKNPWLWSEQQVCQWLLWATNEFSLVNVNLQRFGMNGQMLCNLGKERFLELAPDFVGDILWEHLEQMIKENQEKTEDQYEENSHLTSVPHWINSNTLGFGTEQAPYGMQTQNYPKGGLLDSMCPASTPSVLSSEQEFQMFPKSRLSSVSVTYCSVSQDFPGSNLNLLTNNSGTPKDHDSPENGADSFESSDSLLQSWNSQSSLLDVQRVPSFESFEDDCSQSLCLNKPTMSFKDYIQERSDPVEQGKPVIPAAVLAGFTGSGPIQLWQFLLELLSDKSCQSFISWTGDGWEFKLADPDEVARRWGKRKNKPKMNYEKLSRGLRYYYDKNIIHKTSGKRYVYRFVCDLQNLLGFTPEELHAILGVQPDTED
Conditions: protein: recombinant; tags: N-terminal GST; dsDNA, one strand shown. The procedure, abridged:
as §1

The target of the next experiment is T9, SPDEF (Homo sapiens, UniProt O95238 1-335).
T9 sequence: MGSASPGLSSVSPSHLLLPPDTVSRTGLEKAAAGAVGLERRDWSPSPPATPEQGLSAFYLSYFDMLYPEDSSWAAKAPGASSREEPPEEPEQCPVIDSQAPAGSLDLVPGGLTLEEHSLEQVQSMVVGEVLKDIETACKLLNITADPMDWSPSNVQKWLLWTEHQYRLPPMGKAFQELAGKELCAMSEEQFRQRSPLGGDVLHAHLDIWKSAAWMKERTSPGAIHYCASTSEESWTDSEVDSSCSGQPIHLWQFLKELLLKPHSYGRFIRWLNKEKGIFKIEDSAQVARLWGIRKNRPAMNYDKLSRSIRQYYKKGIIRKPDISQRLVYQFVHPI
Conditions: protein: recombinant; tags: N-terminal GST; dsDNA, one strand shown. The gist of the method:
as §1

Another experiment addresses T10, ETV7 (Homo sapiens, UniProt Q9Y603 1-341).
T10 sequence: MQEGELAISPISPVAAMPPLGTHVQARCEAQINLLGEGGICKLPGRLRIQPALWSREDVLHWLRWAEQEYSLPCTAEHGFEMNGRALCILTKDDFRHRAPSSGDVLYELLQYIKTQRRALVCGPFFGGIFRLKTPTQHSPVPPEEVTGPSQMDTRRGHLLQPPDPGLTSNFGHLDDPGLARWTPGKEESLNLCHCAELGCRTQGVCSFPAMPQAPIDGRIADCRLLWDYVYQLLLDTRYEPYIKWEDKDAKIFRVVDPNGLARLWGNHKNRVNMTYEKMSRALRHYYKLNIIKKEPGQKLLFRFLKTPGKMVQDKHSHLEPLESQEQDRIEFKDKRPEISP
Conditions: protein: recombinant; tags: N-terminal GST; dsDNA, one strand shown. The procedure, abridged: as §1

In a further experiment the target is T11, ELF5 (Homo sapiens, UniProt Q9UKW6-2 1-255).
T11 sequence: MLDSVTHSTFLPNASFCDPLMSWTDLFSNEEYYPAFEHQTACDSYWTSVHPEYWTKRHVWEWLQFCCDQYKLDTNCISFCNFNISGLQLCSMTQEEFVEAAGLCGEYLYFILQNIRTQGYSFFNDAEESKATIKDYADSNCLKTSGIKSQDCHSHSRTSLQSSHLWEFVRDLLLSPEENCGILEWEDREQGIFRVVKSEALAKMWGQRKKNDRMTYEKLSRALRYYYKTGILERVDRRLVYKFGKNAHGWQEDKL
As to conditions: protein: recombinant; tags: N-terminal GST; dsDNA, one strand shown. The procedure, abridged:
as §1

For another experiment, the target named is T12, ETV3 (Homo sapiens, UniProt P41162-2 1-143).
T12 sequence: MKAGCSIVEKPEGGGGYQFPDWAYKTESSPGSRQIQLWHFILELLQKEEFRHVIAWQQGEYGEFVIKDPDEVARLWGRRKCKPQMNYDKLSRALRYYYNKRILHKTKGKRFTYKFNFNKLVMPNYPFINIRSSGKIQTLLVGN
Conditions: protein: recombinant; tags: N-terminal GST; dsDNA, one strand shown. The gist of the method:
as §1

The target of the next experiment is ETV6 (Homo sapiens, UniProt P41212 1-452). As to conditions: protein: recombinant; tags: N-terminal GST; dsDNA, one strand shown. The procedure, abridged: as §1
Chain of ETV6 (P41212 whole entry): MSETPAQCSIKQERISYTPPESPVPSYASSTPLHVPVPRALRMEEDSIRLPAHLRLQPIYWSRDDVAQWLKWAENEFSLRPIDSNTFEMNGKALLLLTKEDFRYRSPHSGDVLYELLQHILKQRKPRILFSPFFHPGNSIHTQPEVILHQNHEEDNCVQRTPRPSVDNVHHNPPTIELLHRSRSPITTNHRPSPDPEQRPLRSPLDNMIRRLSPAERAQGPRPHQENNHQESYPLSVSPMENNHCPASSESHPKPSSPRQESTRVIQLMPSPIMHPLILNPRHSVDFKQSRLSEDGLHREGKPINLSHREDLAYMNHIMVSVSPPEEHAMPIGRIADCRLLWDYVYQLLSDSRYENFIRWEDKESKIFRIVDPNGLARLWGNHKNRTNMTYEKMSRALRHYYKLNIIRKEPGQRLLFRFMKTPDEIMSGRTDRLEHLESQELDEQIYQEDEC

Chain of ETV5 (P41161 whole entry): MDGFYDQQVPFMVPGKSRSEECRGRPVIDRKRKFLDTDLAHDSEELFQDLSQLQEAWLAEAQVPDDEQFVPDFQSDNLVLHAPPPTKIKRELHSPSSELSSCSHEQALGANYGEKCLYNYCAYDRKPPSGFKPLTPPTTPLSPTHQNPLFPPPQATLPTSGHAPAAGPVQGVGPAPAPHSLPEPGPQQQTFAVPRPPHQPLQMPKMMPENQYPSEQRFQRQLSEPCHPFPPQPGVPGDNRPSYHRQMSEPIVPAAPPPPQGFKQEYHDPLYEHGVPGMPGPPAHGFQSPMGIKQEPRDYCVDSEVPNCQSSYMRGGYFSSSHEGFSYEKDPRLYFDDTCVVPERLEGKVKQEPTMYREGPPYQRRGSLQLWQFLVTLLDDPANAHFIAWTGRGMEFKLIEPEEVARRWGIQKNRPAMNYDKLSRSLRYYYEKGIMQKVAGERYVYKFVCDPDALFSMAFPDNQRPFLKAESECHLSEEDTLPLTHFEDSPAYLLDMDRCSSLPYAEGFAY
Chain of ETV1 (P50549 whole entry): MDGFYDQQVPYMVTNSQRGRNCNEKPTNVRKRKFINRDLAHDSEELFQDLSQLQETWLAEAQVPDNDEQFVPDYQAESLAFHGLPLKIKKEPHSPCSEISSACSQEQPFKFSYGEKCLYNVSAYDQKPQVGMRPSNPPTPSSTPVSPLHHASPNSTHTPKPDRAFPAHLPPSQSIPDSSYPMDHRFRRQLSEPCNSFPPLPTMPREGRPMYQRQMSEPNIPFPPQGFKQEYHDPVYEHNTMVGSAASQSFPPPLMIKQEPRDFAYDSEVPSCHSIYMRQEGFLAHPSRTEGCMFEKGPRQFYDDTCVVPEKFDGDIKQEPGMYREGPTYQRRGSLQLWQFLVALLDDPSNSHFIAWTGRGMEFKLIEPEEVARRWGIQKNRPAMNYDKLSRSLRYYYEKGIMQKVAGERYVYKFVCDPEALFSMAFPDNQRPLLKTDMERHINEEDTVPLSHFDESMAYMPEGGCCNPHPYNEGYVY
Chain of HSF1 (Q00613 whole entry): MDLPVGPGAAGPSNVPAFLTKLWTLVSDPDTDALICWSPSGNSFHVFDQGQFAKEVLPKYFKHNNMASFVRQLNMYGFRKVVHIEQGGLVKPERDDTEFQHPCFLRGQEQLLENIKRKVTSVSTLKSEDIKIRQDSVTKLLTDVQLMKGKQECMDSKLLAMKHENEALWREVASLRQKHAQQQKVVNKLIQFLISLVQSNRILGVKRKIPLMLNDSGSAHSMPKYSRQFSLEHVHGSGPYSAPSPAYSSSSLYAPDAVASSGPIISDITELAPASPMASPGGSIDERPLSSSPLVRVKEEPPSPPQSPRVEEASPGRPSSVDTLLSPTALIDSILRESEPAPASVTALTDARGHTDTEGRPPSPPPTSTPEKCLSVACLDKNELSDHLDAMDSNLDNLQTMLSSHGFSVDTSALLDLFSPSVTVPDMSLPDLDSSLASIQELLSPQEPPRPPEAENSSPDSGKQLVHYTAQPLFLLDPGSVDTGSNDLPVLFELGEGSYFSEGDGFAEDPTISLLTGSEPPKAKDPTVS
Chain of ELF4 (Q99607 whole entry): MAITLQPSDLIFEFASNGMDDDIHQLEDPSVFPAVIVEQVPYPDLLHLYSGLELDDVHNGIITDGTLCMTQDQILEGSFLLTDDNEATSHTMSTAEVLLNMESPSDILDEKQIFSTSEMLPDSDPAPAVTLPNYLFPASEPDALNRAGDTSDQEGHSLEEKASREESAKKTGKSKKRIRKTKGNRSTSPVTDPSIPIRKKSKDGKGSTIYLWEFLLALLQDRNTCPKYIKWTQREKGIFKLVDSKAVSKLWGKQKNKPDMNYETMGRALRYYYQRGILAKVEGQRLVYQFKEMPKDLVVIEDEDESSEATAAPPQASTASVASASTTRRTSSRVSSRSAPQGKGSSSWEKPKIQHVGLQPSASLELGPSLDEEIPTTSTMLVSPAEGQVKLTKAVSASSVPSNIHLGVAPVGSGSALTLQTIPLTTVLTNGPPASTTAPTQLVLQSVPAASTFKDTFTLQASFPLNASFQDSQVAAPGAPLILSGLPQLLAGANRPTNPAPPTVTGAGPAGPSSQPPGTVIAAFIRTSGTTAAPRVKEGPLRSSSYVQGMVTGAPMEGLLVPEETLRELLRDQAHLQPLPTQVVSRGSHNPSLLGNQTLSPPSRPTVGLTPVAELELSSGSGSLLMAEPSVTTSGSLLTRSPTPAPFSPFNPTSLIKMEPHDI
Chain of CRX (O43186 whole entry): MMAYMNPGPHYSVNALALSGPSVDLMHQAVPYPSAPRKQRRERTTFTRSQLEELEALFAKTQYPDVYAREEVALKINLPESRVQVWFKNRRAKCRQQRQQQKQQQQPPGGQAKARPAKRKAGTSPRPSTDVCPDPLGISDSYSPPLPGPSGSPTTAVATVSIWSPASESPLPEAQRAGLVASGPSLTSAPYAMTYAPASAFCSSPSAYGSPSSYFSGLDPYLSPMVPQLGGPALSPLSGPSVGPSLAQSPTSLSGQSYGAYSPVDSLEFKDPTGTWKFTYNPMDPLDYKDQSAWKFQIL

With AATGCT, the binding signal with FEV is 1.2 fold enrichment (6-mer frequency, TF over GST control); with ETV5, 1.27 fold enrichment (6-mer frequency, TF over GST control); in the experiment with HSF1 it was 1.29 fold enrichment (6-mer frequency, TF over GST control); in the experiment with SPIC it was 1.24 fold enrichment (6-mer frequency, TF over GST control); with ELF4 it was 1.25 fold enrichment (6-mer frequency, TF over GST control); with ELK4, 1.3 fold enrichment (6-mer frequency, TF over GST control). Further, the binding signal was 1.3 fold enrichment (6-mer frequency, TF over GST control) with ETV2; 1.21 fold enrichment (6-mer frequency, TF over GST control) with ELF3; 1.26 fold enrichment (6-mer frequency, TF over GST control) with CRX; 1.24 fold enrichment (6-mer frequency, TF over GST control) with ETV1; 1.16 fold enrichment (6-mer frequency, TF over GST control) with ERF; 1.15 fold enrichment (6-mer frequency, TF over GST control) with ETV3L. Besides, the binding signal with ETS2 is 1.2 fold enrichment (6-mer frequency, TF over GST control); with SPDEF, 1.11 fold enrichment (6-mer frequency, TF over GST control); with ETV7, 1.1 fold enrichment (6-mer frequency, TF over GST control); with ELF5 it was 1.24 fold enrichment (6-mer frequency, TF over GST control); with ETV3, 1.14 fold enrichment (6-mer frequency, TF over GST control); with ETV6 it was 1.32 fold enrichment (6-mer frequency, TF over GST control).
